The values below come from PubChem BioAssay AID1851 (National Center for Advancing Translational Sciences (NCATS), 2009).

One may read the AC50 as the midpoint of the concentration-response curve, whichever way the signal moves.

Hit rate of the full screen: of about 16,000 compounds, about 5,800 (36%) were called active. Inconclusive results (about 23%) are left out. This is one part of the list. Values without a mark were called inactive. The call rests on the fitted dose curve; in most records, active means well fitted curve in the direction sought with a large enough effect; inconclusive means small, poorly fitted or top-dose-only effect, or effect the other way; inactive means no such curve, though single readings can be large or run the other way.
On the % scale 0 is the no-effect control and ±100 the full control effect.

The target in the assay is Cytochrome P450 2C19 (Homo sapiens) (UniProt P33261). Briefly: Cytochrome panel assay with activity outcomes. As to conditions: recombinant CYP, pro-luciferin dealkylation, luminescence, p450-cyp2c19; series mostly up to 57.1 µM; activity, negative = inhibition: at the top concentration.
Chain of Cytochrome P450 2C19 (Homo sapiens) (P33261 whole entry, looked up): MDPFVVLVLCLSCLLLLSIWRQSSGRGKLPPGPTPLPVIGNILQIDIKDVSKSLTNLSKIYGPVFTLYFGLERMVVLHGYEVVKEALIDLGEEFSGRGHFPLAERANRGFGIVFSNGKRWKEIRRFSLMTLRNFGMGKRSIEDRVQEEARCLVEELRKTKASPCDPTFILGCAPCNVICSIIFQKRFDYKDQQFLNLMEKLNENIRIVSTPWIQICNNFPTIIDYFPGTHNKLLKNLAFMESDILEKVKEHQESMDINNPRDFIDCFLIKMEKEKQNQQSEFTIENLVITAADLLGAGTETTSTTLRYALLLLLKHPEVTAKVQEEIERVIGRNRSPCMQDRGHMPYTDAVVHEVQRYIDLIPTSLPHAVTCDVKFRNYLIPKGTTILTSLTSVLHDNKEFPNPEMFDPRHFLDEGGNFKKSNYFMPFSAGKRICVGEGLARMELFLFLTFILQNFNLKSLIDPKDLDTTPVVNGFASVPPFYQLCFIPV
In the case of `COc1ccc2[nH]cc(CCNc3nc(-c4cccnc4)nc4ccccc34)c2c1`, the AC50 is 501 nM (active).
Take `COc1cccc(-c2nc(NCCc3c[nH]c4ccc(OC)cc34)c3ccccc3n2)c1`: the AC50 is 1580 nM (active).
Regarding `COc1ccc2[nH]cc(CCNc3nc(-c4ccccc4OC)nc4ccccc34)c2c1`, the AC50 is 5010 nM (active).
Still for that read-out and setting: for `COc1ccc2[nH]cc(CCNc3nc(-c4ccoc4)nc4ccccc34)c2c1` the value was 1580 nM (active).
For `Cn1c(=O)c(-c2ccc(F)cc2)nc2cncnc21`, the “activity, negative = inhibition” value was -7.45%.
Turning to `C[C@H](N)CCCC(C)(C)O`, the “activity, negative = inhibition” value was 19.9% [at 25.6 µM].
On to `CCNC(=O)C/C(C)=N/NC(=O)C12CC3CC(CC(C3)C1)C2`, for which the “activity, negative = inhibition” value was -11.2%.
For `CC(=O)N1CCC[C@@]2(CCN(c3ncccn3)C2)C1`, the “activity, negative = inhibition” value was -0.379%.
Consider `NNC(=O)c1ccc[n+](CCc2ccccc2)c1`, for which the “activity, negative = inhibition” value is -21.6% [at 11.4 µM].
For `COC(=O)[C@@]1(Cc2ccc(OC)cc2)[C@@H]2C(=CC(=O)[C@H]2CC(=O)C(=O)N(C)C)CN1C(=O)c1ccccc1`, the “activity, negative = inhibition” value is -31.9%.
`Cc1sc(=NC(=O)c2ccco2)n(C)c1-c1ccccc1`: the AC50 was 8910 nM (active).
As to `COC(=O)c1ccc(CSc2nc3cc(Cl)ccc3s2)o1`, the AC50 is 3160 nM (active).
For `COc1ncc2nc(C)c(=O)n(C3CC3)c2n1`, the “activity, negative = inhibition” value was -11.7%.
Regarding `O=C(CSc1nc2ccccc2c(=O)n1CCCO)NCc1ccccc1`, the AC50 is 11200 nM (active).
With `CCOC(=O)c1nc(N)sc1C(=O)OCC`, the “activity, negative = inhibition” value was 24.2%.
The same measure, in the same setting: for `CN(C)/C(CN1CCN(C=O)CC1)=C1\N=C(c2ccccc2)OC1=O` the value was -17%; for `Cc1cc(NC(=O)c2nn(C)c(C)c2[N+](=O)[O-])no1`, 10.5%.
Take `CCc1cccc2c(-c3ccccc3)c3c(nc12)OCC3`: the AC50 is 7940 nM (active).
Regarding `CC(C)C(NC(=O)C12CC3CC(CC(C3)C1)C2)C(=O)NC1=NCCS1` (stereo not drawn), the AC50 is 10000 nM (active).
Turning to `N#CC(CC(=O)O)=C(c1ccccc1)c1ccccc1`, the activity, negative = inhibition was 5.19% [at 11.4 µM].
As for `C#CCn1c(S(=O)(=O)Cc2ccc(OC)cc2)nc(-c2ccccc2)c1-c1ccccc1`, the AC50 is 2240 nM (active).
Turning to `Cc1nn(Cc2ccccc2Cl)c(C)c1NC(=O)CCCn1nc(C)c([N+](=O)[O-])c1C`, the “activity, negative = inhibition” value is -20.6%.
Consider `CN(Cc1ccco1)c1ncnc2ccc(-c3cccnc3)cc12`, for which the half-maximal activity concentration (AC50) is 7940 nM (active).
`CC(C)(C)N1C(=O)[C@H]2[C@@H]3[C@H](O)[C@H](O)CC(=O)[C@H]3CC[C@H]2C1=O`: the activity, negative = inhibition is -4.03% [at 11.4 µM].
Take `C[C@@H]1C[C@H](C)CN(S(=O)(=O)c2cc(Cl)c(Oc3ccc([N+](=O)[O-])cc3Cl)c(Cl)c2)C1`: the activity, negative = inhibition was -27.5% [at 11.4 µM].
`O=C(c1ccco1)N1CCC2(CC1)CN(Cc1cc(C(F)(F)F)cc(C(F)(F)F)c1)C2`: the “activity, negative = inhibition” value is -26.9%.
Turning to `COCCNc1ncnc2ccc(-c3ccccc3CN(C)C)cc12`, the “activity, negative = inhibition” value is 30.9%.
Same read-out and setting: under `Cc1noc(C)c1-c1nc(N2CCOCC2)c2ccccc2n1` stands -15.4%; under `CN1CCN(c2ncc3nc(CCc4ccccc4)c(=O)n(C)c3n2)CC1`, -32%.
On to `CCn1c(-c2ccccc2Cl)nn(CC(=O)Nc2ccc(OC)cc2)c1=S`, for which the AC50 was 3550 nM (active).
`Cc1ccc(C)c(NC(=O)C2C3CCCC2C3c2ccccc2)c1` (stereo not drawn): the “activity, negative = inhibition” value is -1.2%.
On the same count and under the same terms, under `C1CCc2c(nc3nnnn3c2NC2CCCC2)C1` stands -8.75%.
On to `O=C(O)C[C@H](S)C(=O)O`, for which the activity, negative = inhibition is 13.1% [at 11.4 µM].
`COc1ccc(-c2cc(C(F)(F)F)nc(N3CCN(C)CC3)n2)cc1OC`: the “activity, negative = inhibition” value was -25.1%.
`Cc1cc(Oc2ccccc2)nc(NCc2ccccc2)n1`: the AC50 was 3160 nM (active).
Take `CN1CCN(S(=O)(=O)c2cc([N+](=O)[O-])ccc2N2CCCCCC2)CC1`: the concentration at half-maximal activity (AC50) was 631 nM (active).
`COc1ccc(C(=O)Nc2cccc(OC(=O)c3ccc(C)c(C)c3)c2)cc1`: the AC50 is 7940 nM (active).
With `CN(C(=O)c1c(O)c2ccccc2n(C)c1=O)c1ccccc1`, the “activity, negative = inhibition” value was -26.4%.
In the case of `CC(=O)OC[C@H]1O[C@@H](O/N=C\[C@@H](C)[C@H](OCc2ccccc2)C(C)C)[C@H](OC(C)=O)[C@@H](OC(C)=O)[C@H]1OC(C)=O`, the activity, negative = inhibition was 12.9% [at 11.4 µM].
Consider `Cc1cc(Oc2ccccc2)nc(-c2ccccc2)n1`, for which the AC50 was 11200 nM (active).
Regarding `CSc1ccc(NC(=O)NCCCN2CCN(c3ccccc3F)CC2)cc1`, the AC50 was 15800 nM (active).
In the case of `O=C(O)c1ccc(Oc2nc3ccccc3s2)cc1`, the AC50 was 3980 nM (active).
For the compound `COCC(=O)N1CCC2(CC1)CCN(C(c1ccccc1)c1ccccc1)CC2`, the “activity, negative = inhibition” value was 7.45%.
Regarding `COc1cccc(Nc2ncc3nc(-c4ccccc4)c(=O)n(C)c3n2)c1`, the “activity, negative = inhibition” value was -4.11%.
Consider `COC(=O)[C@@]1(Cc2ccccc2)[C@H]2c3cc(C(=O)N4CCCC4)n(Cc4cc(F)cc5c4OCOC5)c3C[C@H]2CN1C(=O)c1ccccc1`, for which the AC50 is 251 nM (active).
In the case of `CN(C(=O)c1cnc(N2CCN(c3ncccn3)CC2)c2ccccc12)c1ccc(Cl)cc1`, the AC50 is 1580 nM (active).
On the same count and under the same terms, for `Cc1nc(NC(=O)c2ccccc2)sc1-c1csc(Nc2ccc(Cl)cc2Cl)n1` the value was 355 nM (active); for `Cc1cc(NC(=O)CSc2nc3ccccc3c(=O)n2CCCC(=O)NCc2ccco2)n[nH]1`, 2240 nM (active).
